Compound activity from PubChem.
LYPLA1 counter = blocks human lysophospholipase 1, a PME1 counter-screen; O75608; recombinant LYPLA1, FP-Rh probe fluorescence polarization; inhibition, % at 5.9 µM; 320,000 compounds, 0.16% hits;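 active = inhibition above the mean of all tested compounds plus 3 SD, set per campaign, cut at about 14% in these data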;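 also: inhibitors block serine hydrolase probe labeling of LYPLA1 so polarization falls; 0% = enzyme with DMSO and 100% = wells lacking LYPLA1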
Target sequence (O75608 whole entry, looked up): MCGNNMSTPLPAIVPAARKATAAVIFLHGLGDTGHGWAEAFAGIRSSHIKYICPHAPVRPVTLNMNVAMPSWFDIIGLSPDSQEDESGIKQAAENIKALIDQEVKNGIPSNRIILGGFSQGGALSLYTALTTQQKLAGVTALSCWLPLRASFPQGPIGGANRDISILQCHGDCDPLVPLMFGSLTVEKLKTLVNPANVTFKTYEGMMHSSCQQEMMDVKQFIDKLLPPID
PAFAH2 inh = PAFAH2 (human) inhibition; inhibition, % at 3.39 µM; recombinant PAFAH2, FP-rhodamine activity probe, fluorescence polarization; AID 492956; Q99487; 340,000 compounds, 0.99% hits;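 active = inhibition above the mean over all tested compounds plus 3 SD, cut at about 30% in these data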;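 also: inhibitors block probe labeling of enzyme so polarization drops; 0% = enzyme with DMSO and 100% = wells lacking PAFAH2 protein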
pPAFAH inh = inhibitors of human plasma PAF acetylhydrolase (pPAFAH); Q13093; recombinant pPAFAH, FP-rhodamine probe fluorescence polarization; inhibition, % at 3.39 µM; 330,000 compounds, 1.5% hits; AID 463082;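 active = inhibition above the mean inhibition across the screen plus 3 SD, cut at about 25% in these data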;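 also: inhibitors block binding of the rhodamine activity-based probe so polarization drops; 0% = enzyme with DMSO and 100% = wells lacking pPAFAH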
PAFAH1B3 inh = PAFAH1B3 (human) inhibition; 340,000 compounds, 0.28% hits; inhibition, % at 3.39 µM; Q15102; recombinant PAFAH1B3, FP-rhodamine probe, fluorescence polarization; AID 492972;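 active = inhibition above the screen-wide average of all tested compounds plus 3 SD, cut at about 25% in these data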;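 also: 0% = enzyme with DMSO only and 100% = wells lacking PAFAH1B3 protein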
LYPLA2 counter = blocks human lysophospholipase 2, a PME1 counter-screen | O95372 | recombinant LYPLA2, FP-Rh probe fluorescence polarization | inhibition, % at 5.9 µM | 320,000 compounds, 0.38% hits | AID 2177;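 active = inhibition above the screen-wide mean plus 3 SD, limit set per campaign, cut at about 26% in these data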;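 also: 0% = LYPLA2 with DMSO and 100% = wells lacking LYPLA2 enzyme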
Target sequence (O95372 whole entry, looked up): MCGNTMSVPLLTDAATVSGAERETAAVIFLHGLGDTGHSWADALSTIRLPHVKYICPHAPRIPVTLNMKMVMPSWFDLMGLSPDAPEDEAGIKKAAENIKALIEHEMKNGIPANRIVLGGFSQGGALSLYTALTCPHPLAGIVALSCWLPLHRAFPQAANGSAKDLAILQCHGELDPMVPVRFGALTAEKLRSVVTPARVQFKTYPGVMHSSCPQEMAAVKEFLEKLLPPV
PAFAH1B2 inh = inhibitors of human PAFAH1B2 | 340,000 compounds, 1.2% hits | inhibition, % at 3.39 µM | P68402 | recombinant PAFAH1B2, FP-rhodamine activity probe, fluorescence polarization;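 active = inhibition above the mean of all tested compounds plus 3 SD, cut at about 24% in these data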;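 also: 0% = enzyme with DMSO and 100% = wells lacking PAFAH1B2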
The depositor's hits bear a star; . = no result given. The list is not random: actives were taken first. Their share in the collection is about 2.9%.

SMILES | LYPLA1 counter | PAFAH2 inh | pPAFAH inh | PAFAH1B3 inh | LYPLA2 counter | PAFAH1B2 inh
CC(OC(=O)CCCC(=O)Nc1ccccc1)C(=O)c1ccccc1 (stereo unspecified) | 2 | 3 | 4 | -5 | 5 | 0
Cn1c(C(=O)Nc2ccc3c(c2)OCO3)cc2c(=O)n(C)c3ccccc3c21 | 3 | -1 | -5 | 1 | -4 | -2
CCOc1ccccc1NC1=NCC(=O)N1Cc1ccc(F)cc1 | 0 | 0 | 32* | -3 | 6 | 0
NC(=S)n1[nH]c(-c2ccc([N+](=O)[O-])cc2)c(N=Nc2cccc([N+](=O)[O-])c2)c1=O | . | 39* | . | 19 | . | 27*
O=C(CCS(=O)(=O)c1ccc(Br)cc1)N1CCN(c2ccccc2F)CC1 | 1 | 24 | 11 | -3 | 2 | 0
CCOC(=O)C(=O)Nc1nnc(COc2ccccc2)s1 | 2 | -6 | 1 | 2 | 0 | 2
CCCCn1c(O)c(/C=C/C=C/C=Nc2ccccc2)sc1=S | -15 | 2 | 30* | -11 | -23 | -9
C/C(=N\Nc1ccc(C(=O)O)cc1)c1ccc2c(c1)Nc1ccccc1S2 | 9 | 25 | 34* | 26* | 12 | 8
N/C(=N/OC(=O)c1ccccc1Cl)c1ncc([N+](=O)[O-])s1 | -10 | 18 | 13 | 11 | -9 | 26*
COC(CN(C)C(=O)C1CCC(CNS(=O)(=O)c2ccc(C)cc2)CC1)OC (stereo unspecified) | -2 | -1 | 25* | -1 | -2 | 6
O=S1(=O)CCOC[C@H](CC2CCCCC2)N1Cc1cccc(F)c1 | 1 | 2 | 1 | 2 | -5 | 24*
O=S(=O)(c1cccc(S(=O)(=O)N2CCCC2)c1)N1CCCCC1 | -2 | 5 | 3 | 3 | 1 | 0
CC1=NN(c2nc(-c3ccccc3)cs2)C(=O)C1 | -2 | 20 | 24 | 4 | 7 | 10
Cc1[nH]n2c(=O)cc(-c3ccc([N+](=O)[O-])cc3)nc2c1-c1ccccc1 | 8 | 21 | 33* | 13 | 8 | 19
O=C(O)CCn1c(SCCOc2ccccc2F)nc2ccccc21 | . | 4 | . | 14 | . | 7
COc1cc2c(cc1OC)CN(C(=O)/C=C/c1ccc(F)cc1)CC2 | 0 | -6 | 3 | 10 | -1 | 0
O=S(=O)(Nc1ncnc2sc3c(c12)CCC3)c1cc(F)ccc1F | -4 | 0 | 30* | 6 | -5 | 3
CN1CCN(S(=O)(=O)c2ccc(NC(=O)c3cccc(F)c3)cc2)CC1 | -2 | -3 | -2 | 8 | -4 | 8
CC(=O)C(N=Nc1ccccc1)(Sc1nnc(-c2ccccc2)n1-c1ccccc1)C(C)=O | 0 | -1 | 5 | 5 | 7 | 14
CC(=O)Nc1ccc(-c2nc3ccccc3c(=O)o2)cc1 | -3 | -5 | -6 | 5 | -4 | 0
C=CC[C@H](CC(=O)N(CCO)Cc1ccccc1)C(=O)N[C@@H](C)COC(=O)[C@@H](CC=C)Cc1ccc(F)cc1 | . | -10 | 4 | 6 | . | 26*
COc1cc(/C=C(\CCC(=O)O)c2nc3ccccc3s2)ccc1OCC(=O)Nc1c(Cl)cccc1Cl | . | 0 | 5 | 6 | . | 67*
Cc1nc2ccc(S(=O)(=O)NCC(=O)NCc3ccc(Cl)cc3)cc2s1 | -3 | 3 | -2 | 2 | -8 | 25*
O=S1(=O)c2ccccc2Nc2ccccc21 | -5 | 4 | 0 | 9 | -3 | 0
O=C1c2ccccc2C(Nc2ccc3c(c2)OCCO3)N1c1ccccn1 (stereo unspecified) | 1 | 2 | 5 | 11 | -3 | 0
SMILES | LYPLA1 counter | PAFAH2 inh | pPAFAH inh | PAFAH1B3 inh | LYPLA2 counter | PAFAH1B2 inh
O=C(O)c1ccc(Cn2cnc3scc(-c4ccccc4)c3c2=O)cc1 | -1 | 4 | 3 | 16 | -3 | 26*
O=C(O)c1ccccc1N=Nc1c(O)[nH]c2ccc([N+](=O)[O-])cc12 | 5 | 37* | 21 | 18 | -2 | 9
Cc1ccc(S(=O)(=O)Nc2nc(-c3ccccc3)cs2)cc1 | 1 | 3 | 15 | 8 | 3 | 3
CS(=O)(=O)C1=NSC2=NC(=O)/C(=C\c3ccc(OS(=O)(=O)c4ccccc4)cc3)C(=N)N21 | -3 | -7 | 8 | 1 | -1 | 25*
Cc1sc2ncn(CC(=O)NCc3ccco3)c(=O)c2c1-c1ccc(F)cc1 | 0 | -2 | 17 | 1 | -7 | -3
CS(=O)(=O)N(CC(=O)NC1CCCCC1)Cc1ccc(Cl)cc1 | 2 | 0 | 4 | 1 | -2 | 14
COc1ccc(CCNC(=O)c2cnc3ccccc3n2)cc1 | 2 | -1 | 1 | 7 | 4 | 0
O=C1C=C(O)c2cccc3cccc1c23 | -1 | 9 | 4 | 6 | 0 | 4
Cc1ccc(C(=O)NCC(=O)NCC(=O)OCc2ccc(F)cc2)cc1 | 0 | -5 | -2 | 10 | 5 | -1
Cc1ccc(NC(=O)Cc2nc(CCl)cs2)cc1 | -4 | 23 | 32* | -3 | -1 | 5
Cc1ccc(-n2nc3c(=O)n(C(C)C(=O)NCc4ccccc4Cl)nc(C)c3c2C)cc1 (stereo unspecified) | 3 | 4 | 1 | 0 | 8 | 1
CC(=O)Nc1ccc(NC(=O)c2cc([N+](=O)[O-])cc([N+](=O)[O-])c2)cc1 | 2 | 1 | 6 | 5 | 0 | -2
COC(=O)c1sc2nc(C)cc(C)c2c1N | -3 | 0 | 3 | 6 | -2 | 2
COc1ccc([C@@H]2CC=C(C(=O)O)[C@H](c3ccccc3)N2S(=O)(=O)c2ccc(C)cc2)cc1OC | 0 | 0 | -1 | 7 | 4 | 5
O=C(O)c1ccc(S(=O)(=O)N(Cc2ccc(F)cc2)C2CCCCC2)cc1 | -1 | 0 | 3 | -2 | 8 | 26*
COC(=O)C(Cc1ccccc1)NC(=O)CCC(=O)NC(C)CCc1ccccc1 (stereo unspecified) | -3 | -5 | 1 | 2 | -8 | 27*
O=C(NNC(=O)c1ccccc1O)c1ccc(-c2ccc([N+](=O)[O-])cc2)o1 | 2 | 39* | 32* | 8 | 0 | 6
O=C(NNC(=O)c1ccccc1O)c1cc2ccccc2o1 | 2 | 15 | 26* | 14 | -6 | 10
Cc1ccc(SCCNC(=O)c2ccc(C)c(S(=O)(=O)Nc3cccc(C)c3)c2)cc1 | -31 | -18 | 30* | -6 | -58 | 21
Cc1ccc(S(=O)(=O)Oc2ccc(/C=C3\C(=N)N4N=C(S(C)(=O)=O)SC4=NC3=O)cc2)cc1 | -6 | -6 | 11 | -1 | 2 | 60*
COc1ccc2oc(=O)c(-c3csc(Nc4ccc(O)cc4)n3)cc2c1 | 7 | -5 | 29* | 17 | 13 | 8
